From PubChem BioAssay (Tox21)
Inconclusive results are not listed. Where a call stands in place of a potency, no number is given. The source made the active and inactive calls. The call rests on the fitted dose curve.

assay: p53 small molecule agonists, cell-based qHTS assay: qHTS cell viability counter screen (AID 1963581); conditions: p53RE-bla HCT-116 viability, ATP luminescence, 16 h; series mostly up to 66 µM; further: nearly all actives have a fitted effect of over 45% in size
Source text: National Center for Advancing Translational Sciences [NCATS]
Division of Preclinical Innovation [DPI]
U.S. Environmental Protection Agency [EPA]
National Institutes of Environmental Health Sciences [NIEHS]
National Toxicology Program [NTP]
U.S. Food and Drug Administration [FDA]
p53, a tumor suppressor protein, is activated following cellular insult, including DNA damage and other cellular stresses. The activation of p53 regulates cell fate by inducing DNA repair, cell cycle arrest, apoptosis, or cellular senescence. The activation of p53, therefore, is a good indicator of DNA damage and other cellular stresses. The CellSensor p53RE-bla HCT-116 cell line (Invitrogen) contains a stably integrated beta-lactamase reporter gene under control of the p53 response elements. The activation of the reporter gene under culture conditions can be detected by fluorescence intensity. This cell line was used to screen the Tox21 compound library in a 1536-well plate format and to identify agonists that activate the p53 signaling pathway. The cytotoxicity of the Tox21 compound library against the p53 RE-bla HCT-116 cell line was tested in parallel by measuring the intra cellular ATP content in the same wells.
Tox21 Assay Protocol Summary:
The p53RE-bla cells were dispensed at 4,000 cells/5 ul/well in 1536-well black wall/clear bottom plates using a Multidrop dispenser. After the assay plates were incubated at a 37 C/5% CO2 incubator for 5 hours, 23 nL of compounds dissolved in DMSO, positive controls or DMSO only was transferred to the assay plate by a pin tool. The plates were incubated at 37 C for 16 hours. After 1 uL of LiveBLAzerTM B/G FRET substrate was added using a Flying Reagent Dispenser, the plates were incubated at room temperature for 2 hours, and fluorescence intensity was measured by an Envision plate reader. For cell viability readout that measures cytotoxicity, 4 ul/well of CellTiter-Glo reagent was added into the assay plates using a Flying Reagent Dispenser. After 30 min incubation at room temperature, the luminescence intensity in the plates was measured using a ViewLux plate reader.

SMILES	Potency	activity change, negative = cytotoxicity
CCC(=O)OC/C=C(\C)CCC=C(C)C	inactive	
CCC(C)C1CCCCC1=O (stereo not given)	inactive	
Fc1ccccc1-c1ccccc1	inactive	
CCC/C=C/C=O	inactive	
CC1CC(O)CC(C)(C)C1 (stereo not given)	inactive	
CCOC(=O)c1cccc(N)c1	inactive	
O=C(O[C@@H]1Cc2c(O)cc(O)cc2O[C@@H]1c1cc(O)c(O)c(O)c1)c1cc(O)c(O)c(O)c1	inactive	
C[N+]1([O-])CCOCC1	inactive	
OCCOCCOCCOCCOCCO	inactive	
Cc1ccc(C)cc1	inactive	
N[C@@H](CSSC[C@H](N)C(=O)O)C(=O)O		0.512% [at 0.249 µM] (inactive)
CC(=O)CC(C)=O	inactive	
CCOC(/C=C(\C)CCC=C(C)C)OCC	inactive	
FC(F)(F)C(F)(F)C(F)(F)C(F)(F)C(F)(F)C(F)(F)CCI	inactive	
C[C@@H]1CCC[C@H](C)N1CCCC(O)(c1ccccc1)c1ccccn1 (stereo not given in full)	inactive	
O=CC1CC=CCC1 (stereo not given)	inactive	
C=CCCC=C	inactive	
CC(=O)OC/C=C/c1ccccc1	inactive	
O=C(O)c1cccc(Cl)c1Cl	inactive	
NCCN1CCNC1=O	inactive	

SMILES	Potency	activity change, negative = cytotoxicity
CN(C)C(=S)SC(=S)N(C)C	inactive	
COC(=O)c1ccccc1C	inactive	
O=C(CCN1CCN(CCO)CC1)N1c2ccccc2Sc2ccc(C(F)(F)F)cc21	inactive	
CCN(CCO)c1cccc(C)c1	inactive	
O=S(O)CO	inactive	
Nc1ncnc2c1ncn2Cc1c(F)cccc1Cl	inactive	
CCCC[C@H]1CN(CC2CCOCC2)C(=O)OC12CCN(C1(C)CCN(C(=O)c3c(C)ncnc3C)CC1)CC2	inactive	
CCOC(=S)SSC(=S)OCC	inactive	
O=C(O)c1ccccc1C(c1ccc(O)cc1)c1ccc(O)cc1	inactive	
CC1CC(=O)CC(C)(C)C1 (stereo not given)	inactive	
CCCCOCCOCCOC(=O)CCCCC(=O)OCCOCCOCCCC	inactive	
CC(C)CC(C)O (stereo not given)	inactive	
CCC(C)(C)C	inactive	
O=C1CC(c2ccc(Cl)cc2)CC(=O)N1	inactive	
CC(C)(C)CC(C)(C)c1ccc(OCCOCC[N+](C)(C)Cc2ccccc2)cc1	inactive	
C[C@@H]1CCN(C(=O)[C@H](CCCN=C(N)N)NS(=O)(=O)c2cccc3c2NC[C@H](C)C3)[C@@H](C(=O)O)C1	inactive	
CCOC(=O)[C@H](CCc1ccccc1)N[C@@H](C)C(=O)N1Cc2ccccc2C[C@H]1C(=O)O	inactive	
O=c1[nH]c2ccc(Cl)cc2o1	inactive	
CN=C(NC#N)NCCSCc1nc[nH]c1C	inactive	
O=C1OC(=O)C2CC=CCC12 (stereo not given)	inactive	
